Laboratory results taken from PubChem BioAssay (NCATS).
Inconclusive results are not listed. A call without a number means that no potency is given here. Activity calls are given as the source filed them. Unless noted, the call rests on the fitted dose curve; in most records, active means well fitted curve in the direction sought with a large enough effect; inconclusive means small, poorly fitted or top-dose-only effect, or another doubt; inactive means no such curve, though single readings can be large; an effect the other way counts as inactive or inconclusive.

Biological target: Mitogen-activated protein kinase 10 (Mus musculus) (UniProt Q61831)
Assay: JNK3 AlphaScreen Assay (AID 530; active means well fitted curve in either direction with a large enough effect, not every such curve was filed as active;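 further: kinase came from lysate of stimulated human HepG2 cells; signal reports phosphorylation of biotinylated GST-cJun 1-79 at Ser73 with 10 µM ATP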)
Details: JNK3 lysate, c-Jun phosphorylation; series mostly up to 57.1 µM
Summary of the method: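 Room-temperature AlphaScreen kinase assay; pre-activated HepG2 lysate as JNK3 source, biotin-GST-cJun(1-79) substrate, 10 uM ATP, compound 15 min preincubation.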

SMILES | Potency | activity change, negative = inhibition
COCCn1c(=O)c(C)nc2cnc(Nc3ccccc3)nc21 | inactive | –
C=C(C)[C@H]1CC=C(C)C(=O)C1 | inactive | –
COc1cccc(Cn2c(=O)cnc3cnc(N4CCN(C)CC4)nc32)c1 | inactive | –
N#Cc1cccc(-c2ccc3ncnc(NCc4ccccc4)c3c2)c1 | inactive | –
COc1ncc2nc(-c3cccs3)c(=O)n(C)c2n1 | inactive | –
Cc1ccccc1-c1ccc2ncnc(N3CCN(C)CC3)c2c1 | inactive | –
COc1ccccc1-c1ccc2ncnc(Nc3ccccc3)c2c1 | inactive | –
C=CC(C)(O)CCC=C(C)C (configuration not stated) | inactive | –
CN(C)CC/C=C1\c2ccccc2CSc2ccccc21 | inactive | –
COC(=O)C1=CO[C@@H](C)[C@H]2CN3CCc4c([nH]c5ccccc45)[C@@H]3C[C@H]12 | inactive | –
N#Cc1ccccc1-c1ccc2ncnc(NCc3cccs3)c2c1 | inactive | –
COc1ccccc1CNc1ncnc2ccc(-c3cccc(C#N)c3)cc12 | inactive | –
COc1ccccc1CNc1cc(-c2cccc(C#N)c2)ncn1 | inactive | –
CC(C)N1CCN(c2ccc(OC[C@@H]3CO[C@@](Cn4cncn4)(c4ccc(Cl)cc4Cl)O3)cc2)CC1 | inactive | –
Cc1nc2cnc(N3CCN(C)CC3)nc2n(C[C@H]2CCCO2)c1=O | inactive | –
COS(C)(=O)=O | inactive | –
CC(C)(S)[C@H](N)C(=O)O | – | 1.55% [at 11.4 µM] (inactive)
FC(F)(F)c1ccccc1-c1ccc2ncnc(N3CCOCC3)c2c1 | inactive | –
CC12CC[C@@H]3c4ccc(OS(=O)(=O)O)cc4CC[C@H]3C1CCC2=O (some centres not stated) | inactive | –
COc1ccccc1-c1ccc2ncnc(NCCN3CCOCC3)c2c1 | inactive | –
FC(F)(F)c1ccccc1-c1ccc2ncnc(NCc3cccs3)c2c1 | inactive | –
C[C@@H]1CCC[C@H](C)N1NC(=O)c1ccc(Cl)c(S(N)(=O)=O)c1 | inactive | –
COc1cccc(Cn2c(=O)c(C)nc3cnc(Nc4cccc(OC)c4)nc32)c1 | inactive | –
Cc1cnc(CNc2ncnc3ccc(-c4ccccc4C(F)(F)F)cc23)cn1 | inactive | –
CN1CCN(c2ccnc(-c3ccc(N(C)C)cc3)n2)CC1 | inactive | –

System: not listed separately
Assay: Cell Viability - N2a (AID 540); further: nearly all actives have a fitted effect of over 45% in size
Details: N2a mouse neuroblastoma cell viability; series mostly up to 92.2 µM
Summary of the method: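 Mouse neuroblastoma N2a cells (1500/well) were preincubated 5 hr at 37 °C, then exposed to compounds for 40 hr at 37 °C in complete medium. Viability was read as intracellular ATP by CellTiter-Glo luminescence; AC50 from Hill fits.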

SMILES | outcome
C=C(C)[C@H]1CC=C(C)C(=O)C1 | inactive
C=CC(C)(O)CCC=C(C)C (configuration not stated) | inactive
COS(C)(=O)=O | inactive

System: not listed separately
Assay: Cell Viability - NIH 3T3 (AID 541); further: nearly all actives have a fitted effect of over 25% in size
Details: NIH 3T3 cell viability, qHTS; series mostly up to 92.2 µM
Summary of the method: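 NIH 3T3 mouse embryo fibroblasts (1000 cells/well) were plated in complete medium and treated with compound for 40 hr at 37 °C. Viability was read as intracellular ATP by CellTiter-Glo luminescence; AC50 values came from Hill-equation fits of concentration-response data.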

SMILES | outcome
C=C(C)[C@H]1CC=C(C)C(=O)C1 | inactive
C=CC(C)(O)CCC=C(C)C (configuration not stated) | inactive
COS(C)(=O)=O | inactive

System: not listed separately
Assay: Cell Viability - HUV-EC-C (AID 542); further: nearly all actives have a fitted effect of over 35% in size
Details: HUV-EC-C endothelial cell viability, qHTS; series mostly up to 92.2 µM
Summary of the method: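 HUV-EC-C normal human vascular endothelial cells, 1000 cells/well, pre-incubated 5 hr at 37 °C, then exposed to compounds for 40 hr at 37 °C in complete medium. Viability measured as intracellular ATP by CellTiter-Glo luminescence; AC50 from Hill fits.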

SMILES | outcome
C=C(C)[C@H]1CC=C(C)C(=O)C1 | inactive
C=CC(C)(O)CCC=C(C)C (configuration not stated) | inactive
COS(C)(=O)=O | inactive

System: not listed separately
Assay: Cell Viability - H-4-II-E (AID 543); further: nearly all actives have a fitted effect of over 35% in size
Details: H-4-II-E rat hepatoma viability; series mostly up to 92.2 µM
Summary of the method: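 Rat hepatoma H-4-II-E cells (1500/well) were plated, incubated 5 hr at 37 °C, then exposed to compounds for 40 hr at 37 °C. Cellular ATP was read by CellTiter-Glo luminescence; AC50 came from Hill-equation fits of concentration-response data.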

SMILES | outcome
C=C(C)[C@H]1CC=C(C)C(=O)C1 | inactive
C=CC(C)(O)CCC=C(C)C (configuration not stated) | inactive
COS(C)(=O)=O | inactive

System: not listed separately
Assay: Cell Viability - SH-SY5Y (AID 544); further: nearly all actives have a fitted effect of over 55% in size
Details: SH-SY5Y neuroblastoma cell viability; series mostly up to 92.2 µM
Summary of the method: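 Human neuroblastoma SH-SY5Y cells (1500/well) in complete medium were exposed to compounds for 40 hr at 37 °C; intracellular ATP was then quantified by CellTiter-Glo luminescence after 20 min at room temperature. AC50 came from Hill-equation concentration-response fits.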

SMILES | outcome
C=C(C)[C@H]1CC=C(C)C(=O)C1 | inactive
C=CC(C)(O)CCC=C(C)C (configuration not stated) | inactive
COS(C)(=O)=O | inactive

System: not listed separately
Assay: Cell Viability - Renal Proximal Tubule (AID 545); further: nearly all actives have a fitted effect of over 40% in size
Details: renal proximal tubule cells viability, primary cells of rat origin; series mostly up to 91.7 µM
Summary of the method: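 Rat renal proximal tubule primary cells, 1000/well, exposed to compounds for 40 hr at 37 °C in complete medium; cellular ATP read by CellTiter-Glo luminescence. AC50 from concentration-response fitted with standard Hill equation.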

SMILES | outcome
C=C(C)[C@H]1CC=C(C)C(=O)C1 | inactive
C=CC(C)(O)CCC=C(C)C (configuration not stated) | inactive
COS(C)(=O)=O | inactive

System: not listed separately
Assay: Cell Viability - Mesenchymal (AID 546);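 further: cells exposed to compound for 40 hours before reading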
Details: mesenchymal cells viability, qHTS; series mostly up to 91.7 µM
Summary of the method: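 AC50 values reflect the drop in intracellular ATP in a human kidney mesenchymal line derived from normal glomeruli. Treatment lasts 40 hr at 37 °C in complete medium, and the signal comes from CellTiter-Glo luminescence.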

SMILES | Potency
C=C(C)[C@H]1CC=C(C)C(=O)C1 | inactive
C=CC(C)(O)CCC=C(C)C (configuration not stated) | inactive
COS(C)(=O)=O | inactive

Biological target: 3',5'-cyclic-AMP phosphodiesterase 4B (Homo sapiens) (UniProt Q07343)
Assay: qHTS Assay for Inhibitors of PDE-IV (AID 607; active means well fitted activation curve with a large enough effect in the main read-out, with a control signal flat, not every such curve was filed as active)
Details: HEK293 ACTOne CNG channel cells, membrane potential fluorescence; series mostly up to 22.9 µM
Summary of the method: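 HEK293 ACTOne cells with CNG channel (1000/well), endogenous PDE4; membrane potential dye, compounds up to 22.9 uM final. Fluorescence Ex 535/Em 590; RO 20-1724 (100 uM final) as reference.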

Sequence of 3',5'-cyclic-AMP phosphodiesterase 4B (Homo sapiens) (Q07343 whole entry, looked up): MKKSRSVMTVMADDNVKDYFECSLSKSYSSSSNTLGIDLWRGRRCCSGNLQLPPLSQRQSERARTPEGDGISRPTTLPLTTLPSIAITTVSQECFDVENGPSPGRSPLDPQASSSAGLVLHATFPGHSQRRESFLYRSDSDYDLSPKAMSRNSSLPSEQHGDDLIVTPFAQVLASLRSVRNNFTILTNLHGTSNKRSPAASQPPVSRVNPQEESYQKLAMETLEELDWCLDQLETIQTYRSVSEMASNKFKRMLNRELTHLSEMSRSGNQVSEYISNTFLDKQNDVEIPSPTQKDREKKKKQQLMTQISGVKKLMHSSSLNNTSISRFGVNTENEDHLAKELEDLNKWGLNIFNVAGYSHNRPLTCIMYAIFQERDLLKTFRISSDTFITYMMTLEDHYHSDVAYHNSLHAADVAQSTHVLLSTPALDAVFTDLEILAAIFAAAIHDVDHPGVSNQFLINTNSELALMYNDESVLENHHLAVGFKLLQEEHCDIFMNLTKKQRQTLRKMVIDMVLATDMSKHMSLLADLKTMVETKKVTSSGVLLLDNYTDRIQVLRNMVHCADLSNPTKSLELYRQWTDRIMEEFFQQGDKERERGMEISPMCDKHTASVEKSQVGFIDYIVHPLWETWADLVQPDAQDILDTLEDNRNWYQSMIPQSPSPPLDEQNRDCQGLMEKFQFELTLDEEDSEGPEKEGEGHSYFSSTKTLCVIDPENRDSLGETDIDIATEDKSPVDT

SMILES | Potency
COCCn1c(=O)c(C)nc2cnc(Nc3ccccc3)nc21 | inactive
COc1cccc(Cn2c(=O)cnc3cnc(N4CCN(C)CC4)nc32)c1 | inactive
COc1ncc2nc(-c3cccs3)c(=O)n(C)c2n1 | inactive
CN(C)CC/C=C1\c2ccccc2CSc2ccccc21 | inactive
COC(=O)C1=CO[C@@H](C)[C@H]2CN3CCc4c([nH]c5ccccc45)[C@@H]3C[C@H]12 | inactive
N#Cc1ccccc1-c1ccc2ncnc(NCc3cccs3)c2c1 | inactive
COc1ccccc1CNc1cc(-c2cccc(C#N)c2)ncn1 | inactive
CC(C)N1CCN(c2ccc(OC[C@@H]3CO[C@@](Cn4cncn4)(c4ccc(Cl)cc4Cl)O3)cc2)CC1 | inactive
CC(C)(S)[C@H](N)C(=O)O | inactive
CC12CC[C@@H]3c4ccc(OS(=O)(=O)O)cc4CC[C@H]3C1CCC2=O (some centres not stated) | inactive
COc1ccccc1-c1ccc2ncnc(NCCN3CCOCC3)c2c1 | inactive
C[C@@H]1CCC[C@H](C)N1NC(=O)c1ccc(Cl)c(S(N)(=O)=O)c1 | inactive
Cc1cnc(CNc2ncnc3ccc(-c4ccccc4C(F)(F)F)cc23)cn1 | inactive
CN1CCN(c2ccnc(-c3ccc(N(C)C)cc3)n2)CC1 | inactive

System: not listed separately
Assay: Cellular Toxicity (caspase-3) HepG2 (AID 654);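 further: cells exposed to compound for 16 hours before reading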
Details: HepG2 caspase-3 activation, luminescence, 0% = DMSO only, 100% = tamoxifen; series mostly up to 92.2 µM
Summary of the method: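 HepG2 cells (1500/well) in complete medium were treated with compounds for 16 hr at 37 °C. Caspase-3/7 activity was then read as luminescence from peptide-aminoluciferin cleavage. AC50 came from Hill fits, normalized to DMSO and 100 uM tamoxifen.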

SMILES | outcome
C=C(C)[C@H]1CC=C(C)C(=O)C1 | inactive
C=CC(C)(O)CCC=C(C)C (configuration not stated) | inactive
COS(C)(=O)=O | inactive

System: not listed separately
Assay: Cellular Toxicity (caspase-3) Jurkat (AID 655);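 further: cells exposed to compound for 16 h at 37 °C before reading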
Details: Jurkat caspase-3 activation, luminescence, DMSO = 0%, tamoxifen = 100%; series mostly up to 92.2 µM
Summary of the method: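 Jurkat cells (5000/well) in complete medium exposed 16 h at 37 C; caspase-3/7 activity read by Caspase-Glo luminescence after 20 min at room temperature. Normalized to DMSO and 100 uM tamoxifen; AC50 from Hill fits.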

SMILES | outcome
C=C(C)[C@H]1CC=C(C)C(=O)C1 | inactive
C=CC(C)(O)CCC=C(C)C (configuration not stated) | inactive
COS(C)(=O)=O | inactive

System: not listed separately
Assay: Cellular Toxicity (caspase-3) HUV-EC-C (AID 656)
Details: HUV-EC-C cells, caspase-3 activation (apoptosis), vehicle = 0, 100 µM tamoxifen = 100%; series mostly up to 92.2 µM
Summary of the method: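 HUV-EC-C cells (1000/well) in complete medium, compound-treated 16 h at 37 °C; caspase-3/7 activity read by Caspase-Glo 3/7 luminescence. Normalized to DMSO (basal) and 100 uM tamoxifen (100%); AC50 from Hill-equation concentration-response fits.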

SMILES | outcome
C=C(C)[C@H]1CC=C(C)C(=O)C1 | inactive
C=CC(C)(O)CCC=C(C)C (configuration not stated) | inactive
COS(C)(=O)=O | inactive

System: not listed separately
Assay: Cellular Toxicity (caspase-3) SHSY5Y (AID 657)
Details: SH-SY5Y caspase-3 activation, DMSO zero, 10 µM staurosporine = 100%; series mostly up to 91.7 µM
Summary of the method: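 SH-SY5Y human neuroblastoma cells, 1500/well, exposed to compound for 16 hours at 37 °C in complete medium. Caspase-3/7 activity read by Caspase-Glo luminescence after 1 hr at room temperature, normalized to DMSO and 10 uM staurosporine; AC50 from Hill fit.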

SMILES | outcome
C=C(C)[C@H]1CC=C(C)C(=O)C1 | inactive
C=CC(C)(O)CCC=C(C)C (configuration not stated) | inactive
COS(C)(=O)=O | inactive
